# TexasRed fluor = alters Texas Red total fluorescence, flagging assay interference. TRb/SRC2 Texas Red total fluorescence interference. Potency, µM (top dose mostly 106 µM). 0.29% of 280,000 active; active means well fitted curve in either direction with a large enough effect; inconclusive means small, poorly fitted or top-dose-only effect
#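 Human TRβ ligand-binding domain (0.6 uM) and Texas Red SRC2 peptide (20 nM) in Tris buffer with 1 uM T3 and 5% DMSO were incubated with pinned compound for 5 hr at ambient temperature. Total fluorescence was computed as S + 2P (555/632 nm).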
# Tau ThT inhib = inhibitors of human tau fibril formation, thioflavin T binding. P10636. recombinant tau K18 P301L, heparin-induced fibrillization, ThT fluorescence. Potency, µM (titrated, usually from 57.4 µM), usual class: inhibitors. 2.1% of 270,000 active. AID 1460; further: nearly all actives have a fitted effect of over 55% in size
# Target sequence (P10636 561-689 P618L limits assumed): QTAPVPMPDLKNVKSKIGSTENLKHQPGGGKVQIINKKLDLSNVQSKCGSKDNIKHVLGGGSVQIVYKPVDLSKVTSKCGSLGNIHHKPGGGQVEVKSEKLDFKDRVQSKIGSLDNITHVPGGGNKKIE
#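 Tau K18 P301L fragment (15 uM unlabeled plus 0.24 uM Alexa 594-labeled) in 100 mM sodium acetate pH 7 with compound, fibrillization induced by 20 uM heparin for 6 hr at 37 C. Thioflavin T (30 uM) added, fluorescence read after 1 hr (ex 450, em 510 nm).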
# KDM4E inh = JMJD2E (human) inhibition | AID 2147 | JMJD2E catalytic domain, FDH-coupled NADH fluorescence (FDH is formaldehyde dehydrogenase) | Potency, µM (doses to about 57.1 µM), hits mostly inhibitors | 1.6% of 230,000 active | B2RXH2; active means well fitted inhibition curve with a large enough effect, not every such curve was filed as active; inconclusive means small, poorly fitted or top-dose-only effect, or another doubt; inactive means no such curve, though single readings can be large or run the other way; further: nearly all actives have a fitted effect of over 50% in size
# Tau FP inhib = inhibitors of human tau fibril formation | AID 1468 | P10636 | K18 P301L tau heparin fibrillization, Alexa594 FP, 6 h | Potency, µM (titrated, usually from 57.7 µM), hits mostly inhibitors | 0.39% of 280,000 active; further: nearly all actives have a fitted effect of over 55% in size
#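 Recombinant K18 P301L […], labeled with Alexa 594 at 0.24 uM over 15 uM unlabeled; heparin inducer 20 uM final; 37 C, 6 hr; FP endpoint.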
# Tau fluor cs = counter-screen for tau fibril formation inhibitors; Potency, µM (titrated, usually from 57.7 µM); 0.93% of 280,000 active; tau K18 P301L Alexa594 fluorescence, heparin fibrillization; AID 1463; further: nearly all actives have a fitted effect of over 55% in size
#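 Human tau K18 P301L (15 uM unlabeled, 0.24 uM Alexa 594-labeled) in 100 mM sodium acetate pH 7 with 20 uM heparin, 6 hr at 37 C. ThT 30 uM added, 1 hr ambient; Alexa 594 FP and total fluorescence read at 555/632 nm.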
# TRb SRC2 PPI = TRbeta-SRC2 interaction inhibition | TRbeta-SRC2 peptide binding, fluorescence polarization; receptor liganded with 1 µM T3 | 0.065% of 280,000 active | AID 1469 | Potency, µM (series often up to 106 µM), most hits filed as inhibitors; further: nearly all actives have a fitted effect of over 50% in size
# Target sequence (P10828 whole entry, looked up): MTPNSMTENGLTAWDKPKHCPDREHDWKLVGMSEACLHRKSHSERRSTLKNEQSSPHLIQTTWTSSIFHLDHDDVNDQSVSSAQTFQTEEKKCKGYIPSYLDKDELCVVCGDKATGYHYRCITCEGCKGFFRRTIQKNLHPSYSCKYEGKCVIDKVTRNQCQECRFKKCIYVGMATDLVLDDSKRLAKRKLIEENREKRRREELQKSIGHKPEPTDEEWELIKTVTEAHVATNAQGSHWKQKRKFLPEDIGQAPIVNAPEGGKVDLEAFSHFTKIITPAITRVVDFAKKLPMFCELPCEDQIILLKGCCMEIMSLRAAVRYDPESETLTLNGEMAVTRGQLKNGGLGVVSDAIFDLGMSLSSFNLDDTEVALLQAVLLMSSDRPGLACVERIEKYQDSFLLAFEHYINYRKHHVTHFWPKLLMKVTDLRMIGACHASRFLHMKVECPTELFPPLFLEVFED
#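 Quantitative HTS by FP: 0.6 uM TRb LBD, 20 nM labeled SRC2 20-mer, 1 uM T3, 5% DMSO; 5 hr ambient incubation; % activity per concentration and potencies from concentration series.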
# A number is an active result; . = inactive; ? = inconclusive; / = not tested or not shown; ! = not confirmed by another sample; [ ] = another dose, or the depositor's remark. Most compounds without a hit are left out; they make up all but 3.5% or so of the library. Unless noted, the call rests on the fitted dose curve; in most records, active means well fitted curve in the direction sought with a large enough effect; inconclusive means small, poorly fitted or top-dose-only effect, or another doubt; inactive means no such curve, though single readings can be large; an effect the other way counts as inactive or inconclusive.
SMILES,TexasRed fluor,Tau ThT inhib,KDM4E inh,Tau FP inhib,Tau fluor cs,TRb SRC2 PPI
CC1CC(C)CN(c2ncc3c(n2)CC(c2ccccc2Cl)CC3=O)C1 (configuration not stated),.,.,.,.,.,.
O=c1[nH]n2c(=O)c3c([nH]c2c1N=Nc1cccc(Cl)c1)CCC3,.,.,.,.,.,.
O=c1[nH][nH]c(=S)n1C1CCCCC1,.,32µM,2.8µM,?,.,.
COc1ccc2c3c(cccc13)N(C)N=C2C,.,7.1µM,.,?,?,.
COc1ccc(-c2cc(-c3ccccc3)c(C#N)c(SCC(O)CS(=O)(=O)Cc3ccc(Cl)cc3)n2)cc1 (configuration not stated),.,.,/,?,?,.
Cc1nc(NCc2ccccc2)c2cc[nH]c2n1,.,.,.,.,.,.
CCC1(C)Cc2nc3[nH]c(=S)n(-c4ccccc4)c(=O)c3cc2CO1 (configuration not stated),.,.,.,.,.,.
C/C=C\C1=C(CO)[C@H](O)[C@H]2O[C@H]2[C@H]1O,.[11.2 µM],.[11.5 µM],/,.[11.6 µM],.[11.6 µM],.[11.2 µM]
COc1ccc(/C=N\Nc2ccc([N+](=O)[O-])cc2[N+](=O)[O-])c(C(=O)O)c1OC,.,14µM,?,.,.,.
Cc1c(Cl)c(C(=O)NC2CCCC2)nn1C,.,.,.,.,.,.
CCOC(=O)c1sc(NC(=O)c2ccc(Cl)s2)cc1C,.,.,.,.,.,.
Cc1nc(C)c(-c2csc(Nc3cccnc3)n2)s1,.,?,?,.,.,.
Cc1ccc(/C=C2\SC(=S)N(c3cccnc3)C2=O)o1,.,15.8µM,11.2µM,?,.,.
S=C(Nc1ccc2nccnc2c1)N1CCOCC1,.,25µM,?,?,.,.
COc1ccccc1NC(=O)c1cc2c(-c3ccccc3)nn(-c3ccccc3)c2s1,.,.,/,?,.,.
O=C(O)CCCN1C(=O)/C(=C/C=C/c2ccco2)SC1=S,.,3.16µM,.,?,.,.
O=C(Nc1ccc(F)cc1)C1C2CCC3C(CCC21)C3(Cl)Cl (configuration not stated),.,.,.,.,.,.
O=C1C=CC(=O)C(C2=C3C(=O)N(CCc4ccccc4)CC(=O)N3CCC2)=C1,.,15.8µM,?,?,?,.
COc1cccc(C(=O)NC(=S)Nc2ccc(N3CCCC3)cc2)c1,.,11.2µM,.,.,?,.
C=CCN1C(=O)N/C(=C/c2ccc(N3CCOCC3)o2)C1=O,.,7.9µM,.,?,.,.
CC(=O)C(Cc1cnc(Cl)s1)(Cc1cnc(Cl)s1)C(C)=O,.,.,.,.,.,.
Cc1ccc(CNC(=O)c2ccc3nc(SCc4ccc(F)cc4)[nH]c3c2)cc1,.,.,/,22µM,?,.
CCCCCC1CC1C(=O)N/N=C/c1ccc(N(C)C)cc1 (configuration not stated),.,16µM,?,.,?,.
COc1ccc(-c2ccc(/C=C3\C(=O)N(c4ccccc4)N=C3c3ccccc3)o2)c([N+](=O)[O-])c1,.,?,.,.,?,.
COc1ccc(NN=Nc2nc3c([nH]2)c(=O)n(C)c(=O)n3C)cc1,.,25µM,?,?,?,.
SMILES,TexasRed fluor,Tau ThT inhib,KDM4E inh,Tau FP inhib,Tau fluor cs,TRb SRC2 PPI
Cc1cc(/C=C2\SC(=S)NC2=O)c(C)n1-c1cccc(O)c1,.,16µM,.,.,?,.
CC1=Nc2ccccc2/C1=C/c1sc(=N)n(-c2nccs2)c1O,.,5.01µM,.,?,11.2µM[quencher],.
O=C(O)Cc1cn(Cc2ccc(F)cc2)c2ccccc12,.,.,.,.,.,.
O=c1cc(-c2ccc([N+](=O)[O-])cc2)nc2cc(-c3ccc(Cl)cc3)[nH]n12,.,2.2µM,.,.,?,.
CSC1=NS(=O)(=O)c2c(C)nn(C)c2S1,.,16µM,3.5µM,?,.,.
O=C(Cn1nnc2ccccc2c1=O)NC1CCCc2ccccc21 (configuration not stated),.,.,.,.,.,.
CCOC(=O)c1ccc(NC(=O)Nc2ccc3c(c2)OCCO3)cc1,.,?,.,?,12.6µM[quencher],.
Nc1ccc(O)c2c1C(=O)c1ccccc1C2=O,.,.,.,.,.,.
NS(=O)(=O)c1ccc(Nc2ccc3nonc3c2[N+](=O)[O-])cc1,.,?,.,.,.,.
Cc1ccc(-c2nnc(Nc3ccc(O)cc3)c3ccccc23)cc1S(=O)(=O)N1CCCCC1,.,.,/,.,4.5µM[quencher],.
Cc1ccc(-c2nnn(CCOc3cccc(Br)c3)n2)cc1,.,.,.,.,.,.
Cc1ccc(Nc2nc(-c3c(C)nc4ncccn34)cs2)cc1,.,14µM,?,.,?,.
CCOC(=O)c1c(-c2cccs2)csc1NC(=O)CNCCN1CCOCC1,.,.,22.4µM,.,.,.
O=C(Cn1cnc2ccccc2c1=O)c1ccc(Br)cc1,.,.,.,.,.,.
COc1ccc(C2C=C(c3ccc(Br)cc3)Nc3nnnn32)c(OC)c1 (configuration not stated),.,.,/,.,.,.
O=C(NC1CCCCC1)C(c1ccc(F)cc1)N(CCc1ccccc1)C(=O)CN1C(=O)c2ccccc2S1(=O)=O (configuration not stated),.,.,.,?,.,.
Cc1ccc(NC(=O)CSc2nncn2C)c(C)c1,.,.,/,.,.,.
O=C1S/C(=C\C=C\c2ccco2)C(=O)N1c1ccccc1,.,14.1µM,?,?,?,.
CC(C)Cn1c(/C=N/Nc2nc3ccccc3[nH]2)nc2ccccc21,.,?,?,.,28µM[quencher],.
CCO[C@H]1OC(C(=O)N2CCOCC2)=C[C@@H](c2ccc(Br)cc2)[C@@H]1CCCO,.,.,.,.,.,.

# Screening data: PubChem BioAssay, National Center for Advancing Translational Sciences (NCATS)
